Screening results as filed in PubChem.
Pf Dd2 growth: inhibitors of Plasmodium falciparum Dd2 growth. AID 1159554. P. falciparum Dd2 growth, SYBR Green, 72 h; stronger effect = lower value. activity change, % at 10 µM. hit rate 2.3% among 94,000; in the data active = activity change below about -80%; inconclusive = no clear call, values can overlap the other calls
C diff growth: blocks growth of Clostridium difficile | Clostridium difficile clinical isolate growth, OD600, 24 h; stronger effect = lower value | growth activity, negative = inhibition, % at 16 µg/mL (by protocol) | hit rate 0.25% among 86,000;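 active = mean growth activity at or below -80% and every replicate also at or below -80%; inconclusive = mean at or below -80% but some replicate above -80%; inactive = mean growth activity above -80%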
T cruzi growth-1: inhibitors of T. cruzi proliferation; T. cruzi beta-gal in NIH3T3, GalScreen luminescence, 90 h; hit rate 5.9% among 77,000; AID 624255; inhibition, % at 8.34 µM;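 active = mean inhibition above about 93%, with at least 55% of replicates each passing it, limit read from the data, passing the limit was not always enough; inconclusive = only one of those two conditions holds; inactive = neither condition holds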
T cruzi growth-2: inhibitors of T. cruzi proliferation; AID 651739; hit rate 72% among 5,600; shares compounds with T cruzi growth-1; T. cruzi beta-gal in NIH3T3, GalScreen luminescence, 90 h; inhibition, % at 8.35 µM;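 active = mean replicate inhibition above about 95% and at least 55% of replicates individually reaching it, limit read from the data; inconclusive = only one of the two criteria is met; inactive = neither criterion is met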
T cruzi growth-3: inhibitors of T. cruzi proliferation; shares compounds with T cruzi growth-1; T. cruzi beta-gal in NIH3T3, GalScreen luminescence, 90 h; inhibition, % at 2.09 µM; hit rate 21% among 5,600;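 active = mean inhibition above about 95%, with at least 55% of replicates also reaching it, limit read from the data; inconclusive = meets just one of the two conditions; inactive = meets neither condition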
NIH3T3 tox: kills mouse NIH/3T3 fibroblasts | shares compounds with T cruzi growth-1 | NIH/3T3 viability, CellTiter-Glo ATP luminescence, 90 h | cytotoxicity (signal decrease), % at 8.35 µM | hit rate 14% among 5,600;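 active = mean signal decrease across replicates above about 35% based on untreated-well scatter, with enough replicates individually passing, limit read from the data; inconclusive = no rule stated though some were filed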
NIH3T3 tox 2: kills mouse NIH/3T3 fibroblasts. NIH/3T3 viability, CellTiter-Glo ATP luminescence, 90 h. AID 651744. inhibition, % at 24.9 µM. hit rate 56% among 5,600. shares compounds with T cruzi growth-1;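 active = mean loss of cell viability signal at or above a set limit, and enough replicates individually reaching it; inconclusive = meets only the mean limit or only the replicate share; inactive = meets neither condition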
Large screens that a line does not name were inactive (follow-up assays come after a bar, where shown); ! = not active in a repeat. Most compounds without a hit are left out; they make up all but 6.7% or so of the library.

C[C@H](CO)N1C[C@H](C)[C@@H](CN(C)C(=O)NC2CCCCC2)OCCCC[C@H](C)Oc2ccc(NC(=O)Nc3ccc(C(F)(F)F)cc3)cc2C1=O	none
COc1ccc(S(=O)(=O)N(C)C[C@H]2OCCCC[C@@H](C)Oc3ccc(NC(=O)Nc4ccc(C(F)(F)F)cc4)cc3C(=O)N([C@H](C)CO)C[C@@H]2C)cc1	none
CN1c2ccc(Br)cc2[C@@H]2[C@@H](CCN2S(=O)(=O)c2cccc(F)c2)[C@H]1CO	T cruzi growth-1 inconclusive | T cruzi growth-2 106 | T cruzi growth-3 inactive | NIH3T3 tox inactive | NIH3T3 tox 2 35
C[C@@H]1CCCCO[C@H](CN(C)S(C)(=O)=O)[C@@H](C)CN([C@@H](C)CO)C(=O)c2cc(NS(=O)(=O)c3ccc(F)cc3)ccc2O1	none
COc1ccccc1CNC(=O)C[C@H]1CC[C@H]2[C@@H](COc3ccc(NC(=O)c4ccno4)cc3C(=O)N2C)O1	none
O=C(C[C@H]1CC[C@H]2[C@@H](COC[C@H](O)CN2C(=O)c2ccncc2)O1)NC1CCC1	none
C[C@@H]1CN([C@H](C)CO)C(=O)c2cc(NC(=O)Cc3ccccc3)ccc2O[C@H]1CN(C)Cc1ccc(C(=O)Nc2ccccc2N)cc1	none
CN1CCCCN2[C@H](CO)[C@@H](c3ccc(C#Cc4ccccc4F)cc3)[C@@H]2C1	none
C[C@@H]1CCCCO[C@H](CN(C)Cc2ccc3c(c2)OCO3)[C@H](C)CN([C@@H](C)CO)C(=O)c2cc(NC(=O)Nc3ccc(F)cc3)ccc2O1	T cruzi growth-1 105 | T cruzi growth-2 105 | T cruzi growth-3 103 | NIH3T3 tox inactive | NIH3T3 tox 2 104
CN(C)c1ccc2c(c1)[C@@H]1C[C@@H](CC(=O)NCc3ccc4c(c3)OCO4)O[C@@H](CO)[C@@H]1O2	T cruzi growth-1 121 (no result: C diff growth) | T cruzi growth-2 106 | T cruzi growth-3 inactive | NIH3T3 tox inactive | NIH3T3 tox 2 inactive
CCCNC(=O)N1CC2(CCN(S(=O)(=O)c3ccccc3)CC2)c2c(n(C)c3cc(OC)ccc23)[C@H]1CO	none (no result: T cruzi growth-1)
CC(C)CC#Cc1ccc2c(c1)O[C@H](CN(C)C(=O)c1cccc(F)c1)[C@@H](C)CN([C@H](C)CO)S2(=O)=O	T cruzi growth-1 120 | T cruzi growth-2 109 | T cruzi growth-3 inactive | NIH3T3 tox inactive | NIH3T3 tox 2 105
Cc1ccc(S(=O)(=O)N2CC[C@@H]3[C@H](CO)Nc4ccc(C#Cc5ccc(F)cc5)cc4[C@@H]32)cc1	none
OC[C@@H]1[C@H](c2ccc(-c3cccc(F)c3)cc2)[C@H]2CN(Cc3cncnc3)CCCCN12	T cruzi growth-1 95.6 | T cruzi growth-2 inactive | T cruzi growth-3 inactive | NIH3T3 tox inactive | NIH3T3 tox 2 102.1
O=C(C[C@H]1C[C@@H]2c3cc(NC(=O)C4CCOCC4)ccc3O[C@@H]2[C@H](CO)O1)NCc1cccc(F)c1	none
CC(=O)N(C)C[C@H]1Oc2cc(C#CCC(C)C)ccc2S(=O)(=O)N([C@@H](C)CO)C[C@@H]1C	none
Cc1cccc(-c2ccc(C3[C@@H]4CN(Cc5ccccc5)C[C@H]3N4)cc2)c1 (stereo not given in full)	none (no result: T cruzi growth-1)
CCCC(=O)Nc1ccc2c(c1)C(=O)N(C)C[C@@H](OC)[C@H](C)CN(Cc1cncnc1)[C@@H](C)CO2	none
C[C@@H]1CN([C@H](C)CO)C(=O)Cc2cc(NC(=O)CCN3CCOCC3)ccc2O[C@H]1CN(C)S(=O)(=O)c1ccc(Cl)cc1	none
C[C@H]1CN([C@@H](C)CO)S(=O)(=O)c2ccc(-c3cncnc3)cc2O[C@H]1CN(C)Cc1cncnc1	none
C[C@@H]1CN([C@H](C)CO)S(=O)(=O)c2ccc(C#CC3CC3)cc2O[C@@H]1CN(C)C(=O)c1ccccn1	none
CCCNC(=O)N(C)C[C@@H]1Oc2cc(C#CC(C)(C)O)ccc2S(=O)(=O)N([C@H](C)CO)C[C@@H]1C	none
COc1ccc(S(=O)(=O)Nc2ccc3c(c2)C(=O)N([C@H](C)CO)C[C@H](C)[C@H](CN(C)S(=O)(=O)c2ccc(F)cc2)OCCCC[C@@H](C)O3)cc1	none
Cc1ccc(S(=O)(=O)N2CC[C@@H]3[C@H]2c2cc(C#Cc4ccccc4F)ccc2N[C@@H]3CO)cc1	T cruzi growth-1 inconclusive | T cruzi growth-2 113 | T cruzi growth-3 110 | NIH3T3 tox inactive | NIH3T3 tox 2 inconclusive
O=C(C[C@H]1CC[C@@H]2[C@H](COC[C@H](O)CN2CC2CCCCC2)O1)NCc1ccc(Cl)cc1	none (no result: C diff growth)
CCCc1cn(CC[C@@H]2CC[C@@H](NC(=O)C3CC3)[C@@H](CO)O2)nn1	none (no result: T cruzi growth-1)
CN(C)C(=O)c1ccc(-c2ccc3c(c2)[C@H]2[C@H](CCN2Cc2ccc4c(c2)OCO4)[C@@H](CO)N3)cc1	none
CC(C)CC#Cc1ccc2c(c1)O[C@@H](CN(C)C(=O)C1CC1)[C@@H](C)CN([C@@H](C)CO)S2(=O)=O	none (no result: C diff growth)
C[C@@H]1CN([C@H](C)CO)S(=O)(=O)c2ccc(-c3cccnc3)cc2O[C@@H]1CN(C)Cc1cccnc1	none
Cc1noc(C)c1NC(=O)Nc1ccc2c(c1)C(=O)N([C@H](C)CO)C[C@H](C)[C@H](CN(C)S(=O)(=O)c1ccc(Cl)cc1)OCCCC[C@H](C)O2	T cruzi growth-1 inconclusive | T cruzi growth-2 inactive | T cruzi growth-3 inactive | NIH3T3 tox inactive | NIH3T3 tox 2 inactive
CO[C@@H]1CN(C)C(=O)c2ccc(NC(=O)Nc3cccc(F)c3)cc2OC[C@H](C)N(C(=O)C2CC2)C[C@H]1C	none (no result: Pf Dd2 growth, C diff growth)
C[C@H]1CN([C@@H](C)CO)C(=O)c2cc(C#CC(C)(C)O)cnc2O[C@@H]1CN(C)C(=O)c1ccccc1F	none
C[C@H]1CN([C@@H](C)CO)S(=O)(=O)c2ccc(-c3cccc(F)c3)cc2O[C@@H]1CN(C)C(=O)Nc1cc(F)ccc1F	T cruzi growth-1 112 | T cruzi growth-2 106 | T cruzi growth-3 inactive | NIH3T3 tox 43 | NIH3T3 tox 2 86
C[C@@H]1CN([C@@H](C)CO)S(=O)(=O)c2ccc(C3=CCCCC3)cc2O[C@H]1CN(C)CC1CCCC1	T cruzi growth-1 123 | T cruzi growth-2 102 | T cruzi growth-3 inactive | NIH3T3 tox 120 | NIH3T3 tox 2 106
C[C@H](CO)N1C[C@H](C)[C@H](CN(C)C)Oc2cc(C#CCN(C)C)ccc2S1(=O)=O	none
CS(=O)(=O)N1CCCCN2[C@@H](CO)[C@H](c3ccc(C#Cc4ccccn4)cc3)[C@@H]2C1	T cruzi growth-1 inconclusive | T cruzi growth-2 108 | T cruzi growth-3 inactive | NIH3T3 tox inactive | NIH3T3 tox 2 inactive
Cc1ccc(S(=O)(=O)Nc2ccc3c(c2)CC(=O)N([C@H](C)CO)C[C@H](C)[C@@H](CN(C)Cc2ccc(C(=O)O)cc2)O3)cc1	none (no result: T cruzi growth-1)
O=C(C[C@H]1C=C[C@H](NC(=O)CN2CCOCC2)[C@@H](CO)O1)NCCc1ccncc1	none (no result: T cruzi growth-1)
